Assay outcomes from PubChem BioAssay.
D2 PAM-1: Beta-Arrestin HTS for Positive Allosteric Modulators of the Human D2 Dopamine Receptor: Potentiators; DiscoveRx D2 beta-arrestin cells, luminescence, 90 min; 100% = 57 uM dopamine signal; potentiation, % (concentration not given with the values); 0.23% of 360,000 active; in the data active = potentiation above about 50%; inconclusive = mostly about 30% to 49%
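PathHunter beta-arrestin assay in DiscoveRx D2 cells. Compounds were added with an EC20 of dopamine (50 nM final) for 90 min at 37 deg C. Luminescence was read 1 h after detection reagent, with 57 uM dopamine as the EC100 control.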
D2 ag-1: Beta-Arrestin HTS for Positive Allosteric Modulators of the Human D2 Dopamine Receptor: Agonists. DiscoveRx PathHunter D2 beta-arrestin, luminescence, 90 min; 100% = 57 uM dopamine signal. D(2) dopamine receptor (Homo sapiens), P14416. AID 624465, 2012. 0.084% of 360,000 active. activation, % (test concentration not listed); in the data active = activation above about 40%; inconclusive = between about 15% and that limit
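Agonist mode: compounds alone added to overnight-plated D2 PathHunter cells for 90 min at 37 C, with 57 uM final dopamine (EC100) defining full response. Beta-arrestin recruitment detected by chemiluminescent reagent, read after 1 h at ambient temperature.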
D2 ag-2: HTS Assay for Allosteric Agonists of the Human D2 Dopamine Receptor: Primary Screen for Agonists. HEK293 T-REx D2 cells, calcium flux agonist mode. AID 485358, 2010. 0.53% of 340,000 active. D(2) dopamine receptor (Homo sapiens), P14416. activation, % at 2 µM;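 active = activation over 3 SD above normal in the single-dose calcium agonist read, cut at about 30% in these data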
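Tetracycline-induced HEK293 T-REx cells with force-coupled D2 receptor, plated overnight at 30 C, loaded with no-wash calcium dye. After a 10 s baseline, compound was pin-added and calcium flux read kinetically for 180 s; calcium rises flagged agonists.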
D2 PAM-2: HTS Assay for Positive Allosteric Modulators of the Human D2 Dopamine Receptor: Primary Screen for Potentiators; HEK293 T-REx D2, calcium flux, EC20 dopamine potentiation; 0.34% of 340,000 active; D(2) dopamine receptor (Homo sapiens), P14416; potentiation, % at 10 µM;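 active = potentiation over 3 SD above the plate norm, cut at about 30% in these data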
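Tetracycline-induced HEK293 T-REx cells force-coupled to calcium signalling expressed D2; compounds were pin-added after a 10 s baseline, read kinetically 180 s, then an EC20 dopamine challenge followed with a further 180 s calcium read.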
D2 antag: HTS Assay for Allosteric Antagonists of the Human D2 Dopamine Receptor: Primary Screen for Antagonists; inhibition, % at 10 µM; 2% of 340,000 active; AID 485344, 2010; D(2) dopamine receptor (Homo sapiens), P14416; HEK293 TREx D2 cells, calcium flux, dopamine EC80; in the data active = inhibition above about 30%; inactive = below that, where a call was filed
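Tetracycline-induced HEK293 T-REx cells expressing D2 force-coupled to calcium signalling were dye-loaded, exposed to compound for 180 s, then challenged with an EC80 of dopamine; calcium flux was followed kinetically for a further 180 s.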
D3 arrestin ag: qHTS of D3 Dopamine Receptor Agonist: D3 Dopamine Receptor B-arrestin Agonist Confirmatory Assay; shares compounds with D2 ag-2; DiscoveRx D3 beta-arrestin cells, luminescence, 90 min; Potency, µM (highest dose often 76.9 µM), actives largely listed as activators; 4% of 2,300 active; note: nearly all actives have a fitted effect of over 70% in size
Target sequence (P35462 whole entry, looked up): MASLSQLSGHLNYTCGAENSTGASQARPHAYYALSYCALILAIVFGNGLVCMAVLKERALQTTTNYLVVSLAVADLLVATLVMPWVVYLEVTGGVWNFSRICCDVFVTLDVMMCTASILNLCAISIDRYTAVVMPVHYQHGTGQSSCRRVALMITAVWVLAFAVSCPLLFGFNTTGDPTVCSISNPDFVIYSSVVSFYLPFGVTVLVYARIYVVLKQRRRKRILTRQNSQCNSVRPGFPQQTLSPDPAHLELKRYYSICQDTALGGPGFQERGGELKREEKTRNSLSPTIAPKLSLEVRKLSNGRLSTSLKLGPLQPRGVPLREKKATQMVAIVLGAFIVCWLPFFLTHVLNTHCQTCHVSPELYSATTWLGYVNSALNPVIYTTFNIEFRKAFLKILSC
D2 ag-3: qHTS of D3 Dopamine Receptor Agonist: D2 Dopamine Receptor B-arrestin Agonist Counterscreen. DiscoveRx PathHunter D2 beta-arrestin, luminescence, 90 min; response scale: percent relative to full dopamine signal. shares compounds with D2 ag-2. 5.9% of 2,300 active. Potency, µM (highest dose often 76.9 µM), hits mostly activators; note: nearly all actives have a fitted effect of over 70% in size
Numbers stand for hits; – = inactive; ? = inconclusive; · = no result given. Hits are enriched below; roughly 2.4% of the tested compounds scored in any of these assays. Unless noted, calls come from the whole dose curve; as a rule, active = well fitted activation curve with a large enough effect; inconclusive = small, poorly fitted or top-dose-only effect; inactive = flat fitted curve, though single readings scatter.

SMILES	D2 PAM-1	D2 ag-1	D2 ag-2	D2 PAM-2	D2 antag	D3 arrestin ag	D2 ag-3
CC1(C)NC(=O)N(CC(=O)N2CCN(S(=O)(=O)c3cc(Cl)ccc3Cl)CC2)C1=O	–	–	·	–	·	–	–
Cc1cccc(-n2c3nc(=O)n(C)c(=O)c-3cc3c(C)nn(-c4ccccc4)c32)c1C	·	·	–	–	·	·	·
CC(=O)c1cccc(OCC(O)CNCCOc2ccc(C)cc2)c1 (stereo not drawn)	–	–	53	–	42	–	–
CCC(C)Oc1cccc(C(=O)Nc2ccccc2N2CCOCC2)c1 (stereo not drawn)	–	–	–	–	–	·	·
CN1CCN(C2Cc3ccccc3Sc3cc(C(F)(F)F)ccc32)CC1 (stereo not drawn)	–	–	·	·	·	·	·
Cc1sc2nc(CSCC(=O)N(C)CC(=O)Nc3ccc(F)cc3)[nH]c(=O)c2c1C	–	–	–	–	–	·	·
COc1cc(NC(=O)C2CCCN(c3ncnc4c3nc3n4CCCCC3)C2)cc(OC)c1OC (stereo not drawn)	–	–	39	–	–	–	–
Cc1ccc(N2CC(C(=O)N3CCC(C(=O)Nc4ccc(Br)cc4)CC3)CC2=O)cc1 (stereo not drawn)	–	–	–	–	–	·	·
CCOC(=O)C1CCCN(Cc2nc(Cc3cccc(F)c3)no2)C1 (stereo not drawn)	–	–	–	–	–	·	·
Cc1cccc(NC(=O)NCCN2CCN(c3ccccc3)CC2)c1C	–	–	57	–	57	–	–
CNC(=S)N1CCC(NC(=O)C23CC4CC(CC(C4)C2)C3)CC1	–	–	–	–	–	·	·
O=C(Cc1cccs1)Nc1c(C(=O)Nc2ccc(F)cc2)oc2ccccc12	·	·	–	–	·	·	·
Cc1ccc(C)c(CN2C(=O)c3ccccc3S(=O)(=O)c3ccc(C(=O)N4CCOCC4)cc32)c1	·	·	–	–	·	·	·
CCOC(=O)C1=C(CSc2nc(-c3ccncc3)ccc2C#N)OC(N)=C(C#N)C1c1ccc(OC)cc1 (stereo not drawn)	–	–	–	–	–	·	·
O=C(NCC(c1ccco1)N1CCCC1)c1cn(Cc2ccccc2)nc1-c1ccccc1 (stereo not drawn)	–	–	–	–	–	·	·
CC(Sc1nc2ccccc2[nH]1)C(=O)Nc1ccc2c(c1)OCCO2 (stereo not drawn)	–	–	–	–	66	–	–
COc1cc(C(=O)OC(C)CN2CCN(C)CC2)cc(OC)c1OC (stereo not drawn)	–	–	–	–	–	·	·
O=C(O)/C=C/C(=O)NCCc1ccccc1	–	–	77.9	–	60.9	–	–
CC1=Nc2ccccc2/C1=C/c1sc(=N)n(-c2nccs2)c1O	–	–	–	–	–	–	–
Cc1cccc(NC(=O)C(Cc2ccccc2)NS(=O)(=O)c2ccc3c(c2)c(=O)n(C)c(=O)n3C)c1 (stereo not drawn)	·	·	–	–	·	·	·
Cc1ccccc1NC(=O)COc1coc(CN2CCN(Cc3ccccc3)CC2)cc1=O	–	–	74	–	–	–	–
CC1CCN(CCOCCOc2ccccc2Br)CC1	–	–	–	–	–	·	·
ON=C(CCc1ccccc1)c1ccccc1	–	–	·	·	·	·	·
CC(=NCCc1ccccc1)C1=C(O)CCC1=O	–	–	42	–	–	–	–
COC(=O)c1cc2sc(C)cc2n1CC(=O)Nc1cccc(SC)c1	·	·	–	–	·	·	·
CCCSCCCNC(=O)c1cc2c(s1)CS(=O)(=O)C2	–	–	–	–	–	·	·
Cc1ccc2nc3ccc(N4CCCC4)nn3c(=O)c2c1	–	–	–	–	–	·	·
CCOC(=O)C1CCCN(C2CCN(Cc3nc(-c4ccccc4)no3)CC2)C1 (stereo not drawn)	–	–	52	–	–	–	–
